# Pf growth 48h = Primary qHTS for delayed death inhibitors of the malarial parasite plastid, 48 hour incubation; P. falciparum luciferase growth in erythrocytes, 48 h; Potency, µM (top dose mostly 28.7 µM), for inactives: at the highest dose activity change, negative = inhibition, hits mostly inhibitors; 310,000 compounds, 5.9% hits; also: potency is read from the fitted curve at half-maximal effect; % is scaled to controls: 0 for no effect and ±100 for the full control effect
#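 Read-out is firefly luciferase luminescence from an integrated reporter in P. falciparum, so falling signal marks reduced parasite growth. Infected erythrocytes were at 2% hematocrit and 0.1% parasitemia (final) in Albumax-supplemented RPMI 1640.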
# Pf growth 96h = Primary qHTS for delayed death inhibitors of the malarial parasite plastid, 96 hour incubation; Potency, µM (doses to about 28.7 µM), inactives show top-dose activity change, negative = inhibition, usual class: inhibitors; P. falciparum luciferase reporter growth, 96 h; 320,000 compounds, 6.9% hits; also: potency is read from the fitted curve at half-maximal effect; % is scaled to controls: 0 for no effect and ±100 for the full control effect
#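 P. falciparum expressing integrated firefly luciferase grown in erythrocytes (2% hematocrit, 0.05% parasitemia final) with compounds for 96 hours at 37 C, 5% CO2. Growth inhibition read as loss of luminescence after adding luciferase detection reagent.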
# CHX counter = Cycloheximide Counterscreen for Small Molecule Inhibitors of Shiga Toxin. cell reporter, cycloheximide protein synthesis inhibition counterscreen. max response, %. 300,000 compounds, 12% hits; in the data active = max response mostly above about 13%, no sharp cut-off; inactive = mostly below about 14%; also: read at 38.3 µM for the half of the compounds with a filed dose; 0% is about no effect
# Shiga inhibitor = A qHTS for Small Molecule Inhibitors of Shiga Toxin; AID 2315, 2010; 290,000 compounds, 9.2% hits; Vero cells, Shiga toxin protein synthesis inhibition reporter; inhibition, % at 38.7 µM; in the data active = inhibition mostly above about 28%, no sharp cut-off; inactive = mostly below about 43%; also: 0% is about no effect
# * marks the source's active call; other numbers are inactive results; i = inactive; ? = inconclusive; · = no result given; + = active, no number; [ ] = dose if it differs, or a comment. In the library only some 21% were active in any assay of this set; here they are far more common. Unless noted, calls follow the shape of the dose curve; as a rule, active = well fitted inhibition curve with a large enough effect; inconclusive = small, poorly fitted or top-dose-only effect, or another doubt; inactive = no such curve, though single readings can be large or run the other way.
SMILES,Pf growth 48h,Pf growth 96h,CHX counter,Shiga inhibitor
O=C(c1ccco1)N1CCN=C1SCc1ccc(F)cc1,-14%,47%,-5,-5
COc1cc2c(cc1NC(=O)Cc1ccc(C)cc1)oc1ccccc12,70%,-29%,73*,93*
O=C(Nc1nc(-c2ccccc2)cs1)C1c2ccccc2Oc2ccccc21,12µM*,10µM*,7,13
CCc1cc(=O)oc2c3c(cc(OCC(=O)Nc4cccnc4)c12)OC(C)(C)CC3,2.1µM*,2.9µM*,1,-1
COc1ccc(NC(=O)COC(=O)C2=COCCO2)cc1OC,-20%,16%,8,-4
O=Cc1cccn1-c1cccc([N+](=O)[O-])c1,78%,2.6µM*,1,-2
CN(C)S(=O)(=O)c1ccc(C(=O)OCc2nnc(-c3ccccc3)o2)cc1,-24%,29%,10,26
COCC1CCN(C(=O)c2cc(COc3ccc(C)c(C)c3)on2)C1 (configuration not stated),5%,?,10,12
CC(=O)NC(Cc1ccc(F)c(F)c1)C(=O)NC1CCN(c2c(Cc3ccccc3)c(C)nc3ncnn23)CC1 (configuration not stated),15%,15%,11,24
CCCCc1ccc(-c2nc(NC(=O)C3C4CCC(O4)C3C(=O)O)sc2C)cc1 (configuration not stated),33%,98%,44*,58*
N#C/C(=C/c1ccc(N2CCOCC2)o1)C(=O)Nc1ccccc1,11%,14%,36*,76*
CCCCNC(=O)NNC(=O)c1ccoc1C,?,?,53*,62*
COc1ccc(Cl)cc1Nc1nc(-c2cccnc2)cs1,?,2%,11,-1
CCN(C(=O)COC(=O)CCc1c[nH]c2ccccc12)c1c(N)n(Cc2ccccc2)c(=O)[nH]c1=O,5%,0%,·,·
CC1CCCC(C)N1CCCNC(=O)c1nn(C)c2c1CSc1ccccc1-2 (configuration not stated),?,?,-3,-3
O=C(NCCCO)c1nc2ccccc2s1,43%,3%,12,15
Cc1ccc(C)c(N2N=C(C(=O)Nc3ccccc3N3CCOCC3)CCC2=O)c1,12µM*,?,·,·
Fc1ccc2nc(C(F)(F)F)cc(N3CCOCC3)c2c1,17%,24%,21,29
CN(C)C(=O)c1cc(C(=O)c2ccc(F)cc2C(F)(F)F)c[nH]1,19%,7%,4,18
Cc1c(C(=O)OC(C)CCN(C)C)oc2ccccc12 (configuration not stated),9%,·,10,19
COc1cc2c(cc1NC(=O)CN(C)Cc1ccc(OC)c(OC)c1)oc1ccccc12,9.3µM*,7.4µM*,0,12
O=C(NCc1ccc(OC(F)(F)F)cc1)C1CCC(=O)N(C2CC2)C1 (configuration not stated),15%,2%,3,-3
COc1ccc(SCCc2nnc(-c3ccccc3)o2)cc1,9%,5%,10,18
Cc1ncc(CO)c(/C=N/NC(=O)c2cc(O)c(O)c(O)c2)c1O,2.6µM*,?,-5,2
CCN(CC)C(=O)Nc1cnc2ccccc2c1,50%,2.3µM*,18*,48
SMILES,Pf growth 48h,Pf growth 96h,CHX counter,Shiga inhibitor
Nc1ncnc(Sc2ccccc2)c1[N+](=O)[O-],15µM*,9.3µM*,-2,-10
Cc1ccc(NC(=O)O/N=C/c2ccc(F)cc2)cc1,40%,5.9µM*,33*,47*
CCC1Oc2ccccc2N(CC(=O)NCc2ccco2)C1=O (configuration not stated),5%,?,-1,19
O=C(N/N=C\c1ccc([N+](=O)[O-])o1)c1ccc(O)cc1,2.3µM*,-102%[12.8 µM],·,·
Cc1ccc(NC(=O)CNc2cccc(C)c2C)c(C)c1,-29%,?,8,42
Cc1ccc(-c2c[n+](CC(=O)Nc3c(C)cccc3C)c3n2CCC3)cc1,?,15µM*,-1,6
CCOc1ccc2[nH]c3c(NCCOC)ncnc3c2c1,5%,?,29*,67*
Cc1ccc(-n2cc(CN3CCN(C(=O)c4ncn[nH]4)CC3)c(-c3ccc(F)cc3)n2)cc1,12µM*,15µM*,17*,40
O=c1c2c(nc3n1CCCCC3)sc1c(O)c(Br)ccc12,3%,·,16*,40
Cc1cccc2nc(CSc3nnc4ccccn34)cn12,219%,282%,36*,59*
Cc1cccc(C(=O)Nc2ccc(N3CCC(CCN4CCOCC4)CC3)c(C(=O)O)c2)c1,6%,0%,·,·
c1csc(-c2cn3ccc4ccccc4c3n2)c1,0.26µM*,105%,1,-18
C[C@H](NC(=O)[C@@H]1CSC2c3ccccc3C(=O)N21)C(=O)NCCc1ccc(F)cc1 (some centres not stated),0%,-28%,8,18
COCCC(=O)N1CCC(Oc2ccc(C(=O)N(C)C3CCCCC3)cc2)CC1,-6%,?,12*,·
CC(SC1=NCCS1)C(=O)Nc1nnc(-c2ccc(Cl)cc2)s1 (configuration not stated),15%,29%,12*,29*
CCOC(=O)c1cccc(NC(=S)N2CCN(c3ncc4c(=O)c(C(=O)O)cn(CC)c4n3)CC2)c1,-3%,8%,-2,2
COCCN(C(=O)COC(=O)c1cccnc1SC)c1c(N)n(Cc2ccccc2)c(=O)[nH]c1=O,1%,0%,·,·
O=C(COc1ccc(Br)cc1Cl)NC1CCCCC1,191%,218%,36*,+
CC(C)(C)n1nnnc1C(c1ccc(C(F)(F)F)cc1)N(Cc1ccc(F)cc1)Cc1ccco1 (configuration not stated),1.9µM*,-18%,13*,+
CCOc1ccc2[nH]c3c(NCC(C)C)ncnc3c2c1,2.3µM*,1.7µM*,33*,59*
CCOc1cc(C(=S)N2CCCCC2)ccc1OCC(=O)NCc1ccccc1,·,3.7µM*,-2,-7
CCOC(=O)c1sc2nc(N3CCOCC3)c3c(c2c1N)CCC3,?,?,0,22
Cc1nc2sc(-c3ccccc3)cc2c(=O)n1/N=C/N(C)C,322%,25%,37*,72*
O=C(Nc1ccccc1[N+](=O)[O-])C1COc2ccccc2O1 (configuration not stated),133%,12µM*,27*,38*
Cc1csc(NC(=O)c2nc3nc(C)cc(C)n3n2)n1,103%,24%,48*,49
COc1cccc(CC(=O)Nc2cc(S(=O)(=O)N3CCOCC3)ccc2OC)c1,-11%,?,·,·
O=[N+]([O-])c1ccc(N/N=C/c2c[nH]c3ccccc23)cc1,-23%,?,26*,61*
CCCCN(C(=O)c1ccc(Cl)c([N+](=O)[O-])c1)c1c(N)n(CCC)c(=O)[nH]c1=O,7%,?,0,-8
COc1ccc(CCN(C)CCCC(C#N)(c2cc(OC)c(OC)c(OC)c2)C(C)C)cc1OC (configuration not stated),12µM*,5.2µM*,8,20
CCN(Cc1ccccc1)S(=O)(=O)c1ccc(S(=O)(=O)N(Cc2ccccn2)Cc2ccco2)cc1,·,?,1,-16
